PubChem BioAssay (Tox21)
Records with an inconclusive call do not appear. Entries that show only a call come without a potency. The source made the active and inactive calls. Unless noted, calls follow the shape of the dose curve; as a rule, active = well fitted curve in the direction sought with a large enough effect in the repeat runs; inconclusive = weak or mixed curves; inactive = no such curve, though single readings can be large; an effect the other way counts as inactive or inconclusive.

Key:
[1] = qHTS assay to identify small molecule that activate the aryl hydrocarbon receptor (AhR) signaling pathway - cell viability counter screen (AID 743086);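 also: HepG2 liver cells carrying the AhR DRE luciferase reporter; series mostly up to about 70 µM; nearly all actives have a fitted effect of over 45% in size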
In short: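 Cytotoxicity counter screen: CellTiter-Fluor signal (30 min, 37 C) in 4000 HepG2 cells/well carrying the DRE-luciferase reporter, following 24 h compound exposure at 37 C.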

[2] = qHTS assay to identify small molecule antagonists of the peroxisome proliferator-activated receptor gamma (PPARg) signaling pathway - cell viability counter screen (AID 743194); also: nearly all actives have a fitted effect of over 55% in size
In short: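 Viability was measured as CellTiter-Glo luminescence in GeneBLAzer PPARg UAS-bla HEK293H cells. These cells had been exposed 17 h at 37 C to compounds together with rosiglitazone at 50 nM final, with the beta-lactamase readout taken in the same wells.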

[3] = qHTS assay for small molecule agonists of the antioxidant response element (ARE) signaling pathway - cell viability counter screen (AID 743203; calls by dose curve; also: nearly all actives have a fitted effect of over 55% in size)
In short: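 Cells (ARE-bla HepG2, 2,000/well) receive DMSO-dissolved compounds after a 5 hrs rest. Plates incubate 16 hrs at 37C/5% CO2. CellTiter-Glo luminescence is then recorded after 30 min at room temperature.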

[4] = qHTS assay for small molecule activators of the heat shock response signaling pathway - cell viability counter screen (AID 743209); also: nearly all actives have a fitted effect of over 50% in size; also: potency is read from the fitted curve at half-maximal effect
In short: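 Quantitative HTS format, Tox21 10K library. HeLa cells carrying an HSE-driven beta-lactamase reporter were treated 5 h at 37 C, then assessed for viability by CellTiter-Glo luminescence.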

[5] = qHTS assay to identify small molecule agonists of the peroxisome proliferator-activated receptor delta (PPARd) signaling pathway - cell viability counter screen (AID 743211); also: nearly all actives have a fitted effect of over 55% in size
In short: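 Viability was measured as CellTiter-Glo luminescence (30 min, room temperature) in the same wells as the beta-lactamase readout. GeneBLAzer PPARd UAS-bla HEK293H cells received compound after 5 h plating and were incubated 17 h at 37 C.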

[6] = molecular target: Peroxisome proliferator-activated receptor delta (Homo sapiens) (UniProt Q03181); assay: qHTS assay to identify small molecule agonists of the peroxisome proliferator-activated receptor delta (PPARd) signaling pathway (AID 743212; calls by dose curve)
In short: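 HEK293H UAS-bla reporter cells, human PPARd system; compounds delivered in DMSO after 5 h plating, then at 37 C. Beta-lactamase FRET read, 2 h RT substrate step.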

[7] = molecular target: Peroxisome proliferator-activated receptor delta (Homo sapiens) (UniProt Q03181); assay: qHTS assay to identify small molecule antagonists of the peroxisome proliferator-activated receptor delta (PPARd) signaling pathway (AID 743215; active = well fitted inhibition curve with a large enough effect in the signal ratio in the repeat runs, not every such curve was filed as active; the % refers to the signal ratio;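 also: cells stimulated with agonist L165041 at 300 nM final during compound exposure; series mostly up to about 62 µM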)
In short: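 Antagonist-mode beta-lactamase reporter screen: HEK293H cells with UAS-bla under PPARd control, stimulated by 300 nM L165041 (final) alongside test compound for 17 h at 37 C, then FRET fluorescence after 2 h substrate incubation.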

[8] = molecular target: Bile acid receptor (Homo sapiens) (UniProt Q96RI1); assay: qHTS assay to identify small molecule antagonists of the farnesoid-X-receptor (FXR) signaling pathway (AID 743217; active = well fitted inhibition curve with a large enough effect in the signal ratio in the repeat runs, not every such curve was filed as active; the % refers to the signal ratio)
In short: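 Beta-lactamase reporter under UAS control in HEK 293T cells; compound exposure 16 h at 37 °C in the presence of chenodeoxycholic acid (50 uM final); signal from B/G FRET substrate after 2 h at room temperature.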

[9] = qHTS assay to identify small molecule agonists of the farnesoid-X-receptor (FXR) signaling pathway - cell viability counter screen (AID 743218); also: nearly all actives have a fitted effect of over 45% in size
In short: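 In GeneBLAzer FXR-UAS-bla HEK 293T cells, compounds act for 16 h at 37 C. Cell viability is then scored in the reporter wells by CellTiter-Glo, 30 min at RT, luminescence.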

[10] = molecular target: Bile acid receptor (Homo sapiens) (UniProt Q96RI1); assay: qHTS assay to identify small molecule agonists of the farnesoid-X-receptor (FXR) signaling pathway (AID 743220; active = well fitted activation curve with a large enough effect in the signal ratio in the repeat runs, not every such curve was filed as active; the % refers to the signal ratio)
In short: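 Beta-lactamase reporter under UAS control in GeneBLAzer FXR HEK 293T cells (5000/well) measured with LiveBLAzer FRET substrate after 2 h at room temperature. Compound exposure lasted 16 h at 37C.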

[11] = molecular target: Vitamin D3 receptor (Homo sapiens) (UniProt P11473); assay: qHTS assay to identify small molecule agonists of the vitamin D receptor (VDR) signaling pathway (AID 743222; calls by dose curve)
In short: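 Agonist activity measured in VDR-bla reporter cells. Exposure 16 h, 37C, 5% CO2; detection by B/G FRET substrate, 2 h RT.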

[12] = molecular target: Vitamin D3 receptor (Homo sapiens) (UniProt P11473); assay: qHTS assay to identify small molecule antagonists of the vitamin D receptor (VDR) signaling pathway (AID 743223; active = well fitted inhibition curve with a large enough effect in the signal ratio in the repeat runs, not every such curve was filed as active; the % refers to the signal ratio)
In short: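 Antagonist mode: compound added to VDR-bla cells alongside agonist 1alpha,25-dihydroxyvitamin D3 (3 nM final), incubation 16 h at 37C. Read-out is LiveBLAzer FRET fluorescence, 2 h at room temperature.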

[13] = qHTS assay to identify small molecule agonists of the vitamin D receptor (VDR) signaling pathway - cell viability counter screen (AID 743224); also: series mostly up to about 63 µM; nearly all actives have a fitted effect of over 50% in size
In short: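 VDR-bla cell line, quantitative HTS format; 16 h compound incubation (37C, 5% CO2); ATP-based CellTiter-Glo luminescence measured in the reporter assay wells.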

[14] = qHTS assay to identify small molecule antagonists of the farnesoid-X-receptor (FXR) signaling pathway - cell viability counter screen (AID 743221; active = well fitted cell-killing curve with a large enough effect in the repeat runs, not every such curve was filed as active; also: nearly all actives have a fitted effect of over 50% in size)
In short: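 Cytotoxicity counter screen run in the FXR-bla reporter wells: HEK 293T cells exposed to compound with 50 uM (final) chenodeoxycholic acid for 16 h, 37 C, then viability measured by CellTiter-Glo luminescence after 30 min, room temperature.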

[15] = qHTS assay for small molecule agonists of the antioxidant response element (ARE) signaling pathway (AID 743202; active = well fitted activation curve with a large enough effect in the signal ratio in the repeat runs, not every such curve was filed as active; the % refers to the signal ratio; also: potency is read from the fitted curve at half-maximal effect)
In short: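 An ARE-responsive beta-lactamase gene stably integrated in HepG2 cells serves as reporter. After 5 h plating and 16 h compound incubation at 37 C, fluorescence of the B/G FRET substrate was measured.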

[16] = qHTS assay for small molecule activators of the heat shock response signaling pathway (AID 743210; active = well fitted activation curve with a large enough effect in the signal ratio in the repeat runs, with a control signal flat, not every such curve was filed as active; the % refers to the signal ratio;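 also: HeLa cells with beta-lactamase reporter driven by heat shock elements; series mostly up to about 63 µM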)
In short: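 In HSE-bla HeLa cells, 5 h compound incubation (37 C) precedes addition of LiveBLAzer B/G substrate; after 2.5 h at room temperature, fluorescence intensity indicates reporter induction.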

[17] = qHTS assay to identify small molecule antagonists of the peroxisome proliferator-activated receptor delta (PPARd) signaling pathway - cell viability counter screen (AID 743213); also: nearly all actives have a fitted effect of over 50% in size
In short: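 HEK293H PPARd UAS-bla cells, 5 h pre-incubation, compound + L165041 300 nM final, 17 h 37 C; B/G FRET substrate 2 h RT; then CellTiter-Glo 30 min RT, luminescence.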

[18] = molecular target: Peroxisome proliferator-activated receptor gamma (Homo sapiens) (UniProt P37231); assay: qHTS assay to identify small molecule agonists of the peroxisome proliferator-activated receptor gamma (PPARg) signaling pathway (AID 743094; active = well fitted activation curve with a large enough effect in the signal ratio in the repeat runs, not every such curve was filed as active; the % refers to the signal ratio)
In short: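 Stably transfected HEK293H cells (GeneBLAzer PPARg UAS-bla) were incubated with test substances for 17 h at 37C after a 5 h pre-incubation; beta-lactamase activity was then detected by FRET substrate fluorescence.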

[19] = molecular target: Peroxisome proliferator-activated receptor gamma (Homo sapiens) (UniProt P37231); assay: qHTS assay to identify small molecule antagonists of the peroxisome proliferator-activated receptor gamma (PPARg) signaling pathway (AID 743191; calls by dose curve; also: series mostly up to about 63 µM; nearly all actives have a fitted effect of over 30% in size)
In short: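 Beta-lactamase reporter under UAS control in HEK293H PPARg-bla cells; compound treatment 17 h at 37C. Read-out: fluorescence intensity after 1 h room-temperature incubation with LiveBLAzer B/G FRET substrate.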

Chain of Bile acid receptor (Homo sapiens) (Q96RI1 whole entry, looked up): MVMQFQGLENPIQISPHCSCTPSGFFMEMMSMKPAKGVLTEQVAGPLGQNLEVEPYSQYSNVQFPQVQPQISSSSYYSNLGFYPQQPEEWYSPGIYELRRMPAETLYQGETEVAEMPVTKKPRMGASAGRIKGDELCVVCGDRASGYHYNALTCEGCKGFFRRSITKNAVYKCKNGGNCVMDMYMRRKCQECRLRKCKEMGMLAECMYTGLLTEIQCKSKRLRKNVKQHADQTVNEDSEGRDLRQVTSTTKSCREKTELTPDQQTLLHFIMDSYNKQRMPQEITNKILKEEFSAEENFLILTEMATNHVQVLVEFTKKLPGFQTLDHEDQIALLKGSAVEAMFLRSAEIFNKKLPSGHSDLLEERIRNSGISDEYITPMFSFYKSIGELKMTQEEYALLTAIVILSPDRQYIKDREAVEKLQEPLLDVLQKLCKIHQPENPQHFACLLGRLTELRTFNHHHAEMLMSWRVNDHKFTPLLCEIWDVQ
Chain of Peroxisome proliferator-activated receptor gamma (Homo sapiens) (P37231 whole entry, looked up): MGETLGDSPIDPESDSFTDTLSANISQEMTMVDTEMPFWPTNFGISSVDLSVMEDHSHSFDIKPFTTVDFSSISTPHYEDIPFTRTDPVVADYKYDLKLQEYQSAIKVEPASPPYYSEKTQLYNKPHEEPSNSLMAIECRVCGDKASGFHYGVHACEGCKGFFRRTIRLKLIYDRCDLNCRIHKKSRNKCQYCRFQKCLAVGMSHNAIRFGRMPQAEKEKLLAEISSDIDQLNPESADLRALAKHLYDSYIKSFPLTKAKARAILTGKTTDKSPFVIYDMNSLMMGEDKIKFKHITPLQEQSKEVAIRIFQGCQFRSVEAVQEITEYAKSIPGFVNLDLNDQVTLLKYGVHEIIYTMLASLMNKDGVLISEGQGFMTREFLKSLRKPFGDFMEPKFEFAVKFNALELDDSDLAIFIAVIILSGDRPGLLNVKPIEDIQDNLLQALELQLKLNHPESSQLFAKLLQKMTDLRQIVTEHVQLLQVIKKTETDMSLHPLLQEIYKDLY
Chain of Peroxisome proliferator-activated receptor delta (Homo sapiens) (Q03181 whole entry, looked up): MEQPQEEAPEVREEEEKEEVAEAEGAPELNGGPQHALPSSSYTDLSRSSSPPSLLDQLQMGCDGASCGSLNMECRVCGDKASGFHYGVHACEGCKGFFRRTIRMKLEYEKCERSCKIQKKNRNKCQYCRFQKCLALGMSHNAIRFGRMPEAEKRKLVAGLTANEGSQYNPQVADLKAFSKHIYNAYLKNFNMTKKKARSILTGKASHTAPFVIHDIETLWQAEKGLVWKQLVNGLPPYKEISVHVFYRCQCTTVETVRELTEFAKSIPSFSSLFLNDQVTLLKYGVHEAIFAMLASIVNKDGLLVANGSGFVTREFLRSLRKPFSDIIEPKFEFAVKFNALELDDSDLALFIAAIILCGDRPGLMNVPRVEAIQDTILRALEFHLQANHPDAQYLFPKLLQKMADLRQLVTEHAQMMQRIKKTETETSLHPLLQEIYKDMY
Chain of Vitamin D3 receptor (Homo sapiens) (P11473 whole entry, looked up): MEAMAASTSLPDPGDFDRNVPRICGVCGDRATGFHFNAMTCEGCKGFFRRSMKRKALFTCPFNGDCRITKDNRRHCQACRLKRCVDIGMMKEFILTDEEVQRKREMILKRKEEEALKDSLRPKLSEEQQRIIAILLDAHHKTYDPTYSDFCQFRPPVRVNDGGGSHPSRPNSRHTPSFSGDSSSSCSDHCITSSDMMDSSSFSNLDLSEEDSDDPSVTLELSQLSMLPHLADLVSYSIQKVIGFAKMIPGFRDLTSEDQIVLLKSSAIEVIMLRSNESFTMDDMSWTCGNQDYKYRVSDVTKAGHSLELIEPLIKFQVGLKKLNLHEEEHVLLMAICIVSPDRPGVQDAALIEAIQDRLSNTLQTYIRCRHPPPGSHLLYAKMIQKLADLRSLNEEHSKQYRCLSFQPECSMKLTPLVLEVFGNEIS

CCC(=O)OCc1ccc(OC)cc1
Potency [1]: inactive
Potency [2]: inactive
Potency [3]: inactive
Potency [4]: inactive
Potency [5]: inactive
outcome [6]: inactive
Potency [7]: inactive
outcome [8]: inactive
Potency [9]: inactive
Potency [10]: inactive
outcome [11]: inactive
outcome [12]: inactive
Potency [13]: inactive

O=[N+]([O-])C1(Br)COCOC1
Potency [1]: inactive
Potency [4]: 49 µM (active)
Potency [9]: inactive
Potency [10]: inactive
Potency [14]: inactive
outcome [11]: inactive

C=C(C)c1ccccc1
Potency [1]: inactive
Potency [2]: inactive
Potency [15]: inactive
Potency [3]: inactive
Potency [4]: inactive
Potency [16]: inactive
Potency [5]: inactive
outcome [6]: inactive
Potency [17]: inactive
Potency [7]: inactive
outcome [8]: inactive
Potency [9]: inactive
Potency [10]: inactive
outcome [11]: inactive
outcome [12]: inactive
Potency [13]: inactive

Cc1cc([N+](=O)[O-])ccc1N
outcome [18]: inactive
Potency [2]: inactive
Potency [15]: inactive
Potency [3]: inactive
Potency [5]: inactive
outcome [6]: inactive
Potency [17]: inactive
Potency [7]: inactive
outcome [8]: inactive
Potency [9]: inactive
Potency [10]: inactive
Potency [14]: inactive
outcome [11]: inactive
outcome [12]: inactive
Potency [13]: inactive

Cc1oc(=O)oc1COC(=O)[C@@H]1N2C(=O)[C@@H](NC(=O)[C@H](N)c3ccccc3)[C@H]2SC1(C)C
Potency [19]: inactive
Potency [2]: inactive
Potency [15]: inactive
Potency [3]: inactive
Potency [16]: inactive
Potency [5]: inactive
outcome [6]: inactive
Potency [7]: inactive
outcome [8]: inactive
Potency [9]: inactive
Potency [10]: inactive
Potency [14]: inactive
outcome [11]: inactive
Potency [13]: inactive

CCCCCCC(O)CCCCCCCCCCC(=O)OC (centres undefined)
Potency [1]: inactive
Potency [15]: inactive
Potency [3]: inactive
Potency [4]: inactive
Potency [5]: inactive
outcome [6]: inactive
Potency [17]: inactive
Potency [7]: inactive
Potency [9]: inactive
Potency [14]: inactive
outcome [11]: inactive
outcome [12]: inactive
Potency [13]: inactive

CC(C)Cc1ccc(CC(=O)O)cc1
Potency [1]: inactive
Potency [2]: inactive
Potency [15]: inactive
Potency [3]: inactive
outcome [6]: inactive
outcome [8]: inactive
Potency [9]: inactive
Potency [10]: inactive
Potency [14]: inactive
outcome [11]: inactive
outcome [12]: inactive

SCCc1cnccn1
Potency [1]: inactive
Potency [19]: inactive
Potency [2]: inactive
Potency [3]: inactive
Potency [17]: inactive
Potency [9]: inactive
Potency [14]: inactive
Potency [13]: inactive

Cc1ccccc1S(N)(=O)=O
Potency [1]: inactive
Potency [2]: inactive
Potency [3]: inactive
Potency [4]: inactive
Potency [16]: inactive
Potency [5]: inactive
outcome [6]: inactive
Potency [17]: inactive
Potency [7]: inactive
outcome [8]: inactive
Potency [9]: inactive
Potency [10]: inactive
Potency [14]: inactive
outcome [11]: inactive
outcome [12]: inactive
Potency [13]: inactive

CCCCOCCOC(=O)c1cccnc1
Potency [19]: inactive
Potency [2]: inactive
Potency [15]: inactive
Potency [3]: inactive
Potency [4]: inactive
Potency [16]: inactive
outcome [6]: inactive
Potency [17]: inactive
Potency [7]: inactive
Potency [14]: inactive
Potency [13]: inactive

CCC1CCC(CCC(=O)O)C1 (centres undefined)
Potency [1]: inactive
Potency [2]: inactive
Potency [3]: inactive
Potency [5]: inactive
Potency [17]: inactive
outcome [8]: inactive
Potency [9]: inactive
Potency [10]: inactive
Potency [14]: inactive
outcome [12]: inactive
Potency [13]: inactive

CCCCCCCC/C=C/C(=O)O
Potency [2]: inactive
Potency [15]: inactive
Potency [4]: inactive
Potency [16]: inactive
Potency [5]: inactive
Potency [17]: inactive
Potency [9]: inactive
outcome [11]: inactive
outcome [12]: inactive
Potency [13]: inactive

CCCc1nc2c(C)cc(-c3nc4ccccc4n3C)cc2n1Cc1ccc(-c2ccccc2C(=O)O)cc1
Potency [1]: inactive
Potency [2]: inactive
Potency [15]: 26.6 µM (active)
Potency [3]: inactive
Potency [4]: inactive
Potency [16]: inactive
Potency [5]: inactive
outcome [6]: inactive
Potency [17]: inactive
Potency [7]: inactive
Potency [9]: inactive
Potency [14]: inactive
outcome [12]: inactive
Potency [13]: inactive

Cc1cc(CCCOc2c(C)cc(-c3noc(C(F)(F)F)n3)cc2C)on1
Potency [19]: inactive
Potency [2]: inactive
Potency [3]: inactive
Potency [16]: inactive
Potency [5]: inactive
Potency [17]: inactive
Potency [9]: inactive
Potency [14]: inactive
outcome [11]: inactive
outcome [12]: inactive
Potency [13]: inactive

CCNc1nc(N)nc(Cl)n1
Potency [1]: inactive
Potency [2]: inactive
Potency [15]: inactive
Potency [3]: inactive
Potency [4]: inactive
Potency [16]: inactive
Potency [5]: inactive
outcome [6]: inactive
Potency [7]: inactive
Potency [9]: inactive
Potency [14]: inactive
outcome [11]: inactive
Potency [13]: inactive

CCOc1ncc(F)c(=O)[nH]1
Potency [19]: inactive
Potency [2]: inactive
Potency [15]: inactive
Potency [3]: inactive
Potency [4]: inactive
Potency [5]: inactive
Potency [17]: inactive
Potency [9]: inactive
Potency [14]: inactive
outcome [11]: inactive
outcome [12]: inactive
Potency [13]: inactive

CC(=O)N[C@@H](Cc1ccc(O)cc1)C(=O)O
Potency [1]: inactive
Potency [2]: inactive
Potency [15]: inactive
Potency [3]: inactive
Potency [4]: inactive
Potency [16]: inactive
Potency [5]: inactive
outcome [6]: inactive
Potency [17]: inactive
Potency [7]: inactive
Potency [9]: inactive
Potency [14]: inactive
outcome [11]: inactive
outcome [12]: inactive
Potency [13]: inactive
